Several values for one entry are separate records, joined by “and”; a condition that tells them apart may be missing. Identical values can stand only once. Counter-ions that a name gives are not always drawn.
What was measured:
Assay in all cases: cell viability relative to vehicle control; higher = less cytotoxic
Conditions in all cases: 10 µM
K562 = test system: K562
Summary of the method: (§1)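 CRISPR-edited SRSF2 P95 mutant and isogenic wild-type clones of four leukaemia lines were screened against Selleck bioactive, kinase and epigenetic probe libraries, with identity-inconsistent compounds removed. Compounds were acoustically dispensed into 384-well plates at a single 10 µM dose, with 2000 cells in 50 µL medium per well. After 48 h, supernatant was removed and CellTiter-Glo luminescence was read. Viability was expressed as percent of the on-plate DMSO vehicle control, analysed in Genedata Screener.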

MARIMO = test system: MARIMO
Summary of the method: as §1

MOLM14 = test system: MOLM14
Summary of the method: as §1

OCI-AML2 = test system: OCI-AML2
Summary of the method: as §1

Row | SMILES | cell viability (K562; SRSF2 genotype: SRSF2 P95H/wt) | cell viability (K562; SRSF2 genotype: SRSF2 wt/wt) | cell viability (MARIMO; SRSF2 genotype: SRSF2 P95H/wt) | cell viability (MARIMO; SRSF2 genotype: SRSF2 wt/wt) | cell viability (MOLM14; SRSF2 genotype: SRSF2 P95H/wt) | cell viability (MOLM14; SRSF2 genotype: SRSF2 wt/wt) | cell viability (OCI-AML2; SRSF2 genotype: P95H/wt) | cell viability (OCI-AML2; SRSF2 genotype: wt/wt)
1 | CC1CCC2(C(=O)O)CCC3(C)C(=CCC4C5(C)CCC(OC6OCC(O)C(O)C6O)C(C)(C)C5CCC43C)C2C1(C)O (configuration not stated) [Ziyuglycoside II] | 100% and 99.1% | 101% | 97.4% | 99% | 103% | 99% | 99.6% | 95.6%
2 | C#Cc1cccc(Nc2ncnc3cc(OC)c(OCCCCCCC(=O)NO)cc23)c1 | 1.25% and 12.2% | 3.12% | 9.16% | 8.09% | 1.03% | 0.53% | 1.68% | 2.66%
3 | CC[C@@]1(O)C(=O)OCc2c1cc1n(c2=O)Cc2cc3c(CN(C)C)c(O)ccc3nc2-1 [Topotecan] | 20.3% and 28% | 17.5% | 4.92% | 3.84% | 1.67% | 0.8% | 3.47% | 7.65%
4 | Oc1ccc(-c2nc(-c3ccc(F)cc3)c(-c3ccncc3)[nH]2)cc1 | 89.5% and 96.2% | 93.5% | 101% | 113% | 97.9% | 97.3% | 99.7% | 106%
5 | CN1CCN(CCCNc2ncc(Cl)c(-c3cc4c(C(=O)NC5CC5)cccc4s3)n2)CC1 | 97.4% and 98.7% | 93.2% | 81.4% | 85.8% | 58.8% | 79.9% | 68.8% | 72.7%
6 | Cc1nnc(C(=O)NC(C)(C)c2nc(C(=O)NCc3ccc(F)cc3)c(O)c(=O)n2C)o1 [Raltegravir (MK-0518)] | 101% and 94.3% | 94.6% | 95.8% | 103% | 98.1% | 93.5% | 95.4% | 98%
7 | C=C1C(=O)O[C@H]2[C@H]1CCC(C)=C1CC[C@@](C)(O)[C@@H]12 [Micheliolide] | 28.9% and 41.7% | 64.4% | 15.9% | 19.8% | 7.9% | 7.02% | 5.22% | 11.1%
8 | CC1=CC(=O)c2ccccc2C1=O [Menadione] | 95.2% and 95.7% | 108% | 98.9% | 93.1% | 91.1% | 102% | 14.8% | 12.8%
9 | CN1CCN(Cc2ccc(-c3cnc4[nH]cc(-c5ccc6[nH]ccc6c5)c4c3)cc2)CC1 | 2.18% and 1.72% | 2.36% | 0.62% | 0.44% | 0.32% | 0.4% | 0.33% | 0.41%
10 | C[C@]12C=CC(=O)C=C1CC[C@H]1[C@@H]3C[C@@H](O)[C@](O)(C(=O)CO)[C@@]3(C)C[C@H](O)[C@@]12F [Triamcinolone (Aristocort)] | 107% | 106% | 100% | 108% | 107% | 98.3% | 110% | 122%
11 | CCCCNc1cc(C(=O)O)cc(S(N)(=O)=O)c1Oc1ccccc1 [Bumetanide] | 105% and 102% | 102% | 96.5% | 108% | 105% | 101% | 99.9% | 110%
12 | OC[C@H]1O[C@H](OC[C@H]2O[C@H](O[C@]3(CO)O[C@H](CO)[C@@H](O)[C@@H]3O)[C@H](O)[C@@H](O)[C@@H]2O)[C@H](O)[C@@H](O)[C@H]1O [D-(+)-Raffinose pentahydrate] | 114% and 103% | 118% | 104% | 103% | 112% | 113% | 104% | 103%
13 | Cc1ccc2c(c1)c1c(n2CCc2ccc(C)nc2)CCN(C)C1 [Latrepirdine 2HCl] | 88.7% and 89.9% | 80.2% | 73.8% | 82% | 74.4% | 84.6% | 73.7% | 76%
14 | Cn1cc(-c2ccc3ncc(Cc4ccc5ncccc5c4)n3n2)cn1 | 108% and 96.6% | 98% | 102% | 101% | 87.7% | 101% | 72.5% | 79.3%
15 | O=C(c1ccccc1)c1ccc2nc(NC(=O)c3csc(C4CCN(c5ncnc6ccsc56)CC4)n3)[nH]c2c1 | 45.4% and 37.5% | 39.3% | 41.3% | 37.5% | 34.2% | 26.5% | 26.2% | 25%
16 | C=C1/C(=C\C=C2/CCC[C@]3(C)[C@@H]([C@H](C)/C=C/[C@H](C)C(C)C)CC[C@@H]23)C[C@@H](O)C[C@@H]1O [Doxercalciferol (Hectorol)] | 81.4% and 88.8% | 86.5% | 69.6% | 46.8% | 68.5% | 70.8% | 55.3% | 73%
17 | CC1CCN(CC[C@H]2CCCN2S(=O)(=O)c2cccc(O)c2)CC1 | 101% | 95% | 97.8% | 106% | 96.5% | 103% | 92.9% | 98.7%
18 | Brc1ccc2[nH]ccc2c1 [5-Bromoindole] | 107% and 100% | 107% | 95.7% | 98% | 99.5% | 103% | 102% | 115%
19 | O=C1NC(=O)/C(=C/c2ccc3c(c2)OC(F)(F)O3)S1 | 103% and 97.1% | 98.1% | 101% | 99.8% | 96.9% | 101% | 95.3% | 103%
20 | CC(=O)OC(CC(C)C1=C2CC(O)C3C4(C)CCC(=O)C(C)(C)C4CCC3(C)C2(C)CC1)C1OC1(C)C (configuration not stated) [Alisol B Acetate] | 81.3% and 84.2% | 87.8% | 68.4% | 55.6% | 72.8% | 87.8% | 64.1% | 68.6%

Row | SMILES | cell viability (K562; SRSF2 genotype: SRSF2 P95H/wt) | cell viability (K562; SRSF2 genotype: SRSF2 wt/wt) | cell viability (MARIMO; SRSF2 genotype: SRSF2 P95H/wt) | cell viability (MARIMO; SRSF2 genotype: SRSF2 wt/wt) | cell viability (MOLM14; SRSF2 genotype: SRSF2 P95H/wt) | cell viability (MOLM14; SRSF2 genotype: SRSF2 wt/wt) | cell viability (OCI-AML2; SRSF2 genotype: P95H/wt) | cell viability (OCI-AML2; SRSF2 genotype: wt/wt)
21 | COc1cc(O)c2c(c1)C(=O)c1cc(C)cc(O)c1C2=O [Rheochrysidin (Physcione)] | 96.9% and 101% | 95.5% | 98.4% | 111% | 102% | 103% | 92.5% | 102%
22 | C[N+]12CCc3cc4c(cc3C1(O)Cc1ccc3c(c1C2)OCO3)OCO4 (configuration not stated) [Hydroprotopine] | 94.4% and 93.5% | 89.5% | 84.6% | 91.9% | 91.2% | 98.8% | 96.3% | 99%
23 | OC(CN1CCN(c2cccc(Cl)c2)CC1)C(c1ccccc1)c1ccccc1 (configuration not stated) | 84.9% and 91.9% | 91.3% | 84.2% | 90.6% | 86.9% | 94.5% | 86.9% | 89.1%
24 | O=C(/C=C/c1ccc(O)c2c1[C@H](C(=O)O)[C@@H](c1ccc(O)c(O)c1)O2)O[C@H](Cc1ccc(O)c(O)c1)C(=O)O [Lithospermic acid] | 96.8% and 101% | 96% | 97.9% | 88.7% | 104% | 99.9% | 88.6% | 97.6%
25 | CN1CCN(c2ccc3nc(-c4c(N)c5c(F)cccc5[nH]c4=O)[nH]c3c2)CC1 [Dovitinib (TKI-258, CHIR-258)] | 59.5% and 69.8% | 57.1% | 22.1% | 32.9% | 2.27% | 0.38% | 3.02% | 6.09%
26 | NC(=O)c1cnc2[nH]ccc2c1N[C@@H]1[C@@H]2CC3C[C@H]1C[C@@](O)(C3)C2 | 89.4% and 109% | 98.6% | 70.9% | 71.5% | 13.2% | 9.06% | 15.3% | 19.3%
27 | CN(C)c1nc(N(C)C)nc(N(C)C)n1 [Altretamine (Hexalen)] | 99.3% and 102% | 99.7% | 97.3% | 95.2% | 94% | 98.5% | 99.7% | 98.4%
28 | COc1ccc([C@]2(C#N)CC[C@@H](C(=O)O)CC2)cc1OC1CCCC1 | 96.5% and 91.9% | 99.1% | 93.8% | 110% | 94.8% | 100% | 95.6% | 102%
29 | Cc1c(F)cc(C(=O)NC2CC2)cc1-c1ccc(C(=O)NCC(C)(C)C)cn1 [Losmapimod] | 92% and 93.7% | 97.8% | 95.7% | 103% | 94.1% | 100% | 86.7% | 95.5%
30 | CCc1ccc(CCOc2ccc(CC3SC(=O)NC3=O)cc2)nc1 (configuration not stated) [Pioglitazone (Actos)] | 98.5% and 116% | 109% | 104% | 103% | 102% | 108% | 111% | 103%
31 | O=C[C@H](O)[C@H]1OC(=O)[C@@H](O)[C@H]1O [D-Glucurone] | 90.4% and 88.2% | 86.3% | 84.2% | 95.1% | 88.8% | 88.3% | 88.8% | 94.2%
32 | C[C@@H](c1ccc2nccn2c1)n1nnc2ncc(-c3cnn(C)c3)nc21 [Savolitinib(AZD6094, HMPL-504)] | 94.1% and 97.5% | 104% | 94.3% | 91% | 96.6% | 97.2% | 90.3% | 96.5%
33 | CCN(CC)C(=S)SSC(=S)N(CC)CC [Disulfiram (Antabuse)] | 42.7% and 53.4% | 53.3% | 14% | 14.4% | 27.1% | 32.5% | 14% | 20.8%
34 | C[C@@H]([C@H](C)O)[C@H](N)C(=O)O [(4S)-4-Hydroxy-L-isoleucine] | 105% and 96.3% | 102% | 100% | 102% | 111% | 102% | 108% | 104%
35 | C[C@H]1O[C@@H](Oc2c(-c3cc(O)c(O)c(O)c3)oc3cc(O)cc(O)c3c2=O)[C@@H](O)[C@@H](O)[C@@H]1O [Myricitrin (Myricitrine)] | 94.5% and 101% | 99.4% | 102% | 102% | 104% | 103% | 108% | 94.3%
36 | CCN(CC)CCCC(C)Nc1c2ccc(Cl)cc2nc2ccc(OC)cc12 (configuration not stated) [Quinacrine Dihydrochloride Dihydrate] | 2.28% and 4.46% | 2.17% | 1.66% | 2.15% | 0.54% | 0.64% | 0.59% | 0.97%
37 | C#CCN[C@@H]1CCc2ccccc21 [Rasagiline mesylate] | 98% and 105% | 101% | 105% | 106% | 99.4% | 104% | 108% | 107%
38 | CC(S)C(=O)NCC(=O)O (configuration not stated) [Tiopronin (Thiola)] | 111% and 110% | 104% | 105% | 105% | 100% | 105% | 100% | 112%
39 | O=S(=O)(NCCSSCCNS(=O)(=O)c1cc(Cl)ccc1Cl)c1cc(Cl)ccc1Cl | 80.6% and 84.4% | 69.5% | 61% | 72.4% | 53.8% | 48.8% | 51.9% | 52.5%

Source: the supplement of paper PMC10981050
